# The list is not random: actives were taken first. Their share in the collection is about 4.7%.
# PABP FP inh = PABP-poly(A) binding inhibition; P11940; PABP-poly(A) RNA binding, fluorescence polarization; inhibition, % at 35 µM; 1% of 290,000 active; AID 2014;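 note: calls also rest on retests at 20 µM and on dose response follow-up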
# ALR H2O2 inh = blocks human ALR sulfhydryl oxidase activity | P55789 | purified ALR, DTT oxidation, H2O2 HRP-luminol luminescence | inhibition, % (test concentration not listed) | 3.8% of 290,000 active;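 active = mean replicate inhibition above about 79%, with every replicate also reaching it, limit read from the data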
# Target sequence (P55789 whole entry, looked up): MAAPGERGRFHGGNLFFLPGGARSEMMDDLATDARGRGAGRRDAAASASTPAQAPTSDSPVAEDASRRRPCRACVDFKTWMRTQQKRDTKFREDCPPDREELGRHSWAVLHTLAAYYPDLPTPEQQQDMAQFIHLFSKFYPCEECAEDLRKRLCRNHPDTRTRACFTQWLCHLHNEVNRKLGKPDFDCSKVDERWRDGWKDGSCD
# eIF4H inh = inhibitors of RNA binding by human eIF4H; Q15056; eIF4H fluorescence polarization binding assay; inhibition, % at 35 µM; 0.94% of 290,000 active; AID 2012;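 note: calls also rest on retests at 20 µM and on dose response follow-up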
# Efflux pump inh = antifungal efflux pump inhibition, Nile Red retention; inhibition, % at 10 µM; AID 485275; 0.44% of 330,000 active; S. cerevisiae Candida pump triplex;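 active = plate passing quality check with inhibition over a set limit, or well fluorescence over plate mean plus 4 SD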;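 note: Nile Red retained in pooled yeast measured as flow cytometry median fluorescence; 0% = buffer negative control and 100% = Enniatin B positive control; higher means more Nile Red kept so more efflux inhibition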
# PABP1 MLLE inh = blocks PAM2 peptide binding to the PABP1 MLLE domain; P11940; GST-MLLE / FITC-PAM2 fluorescence polarization; inhibition, % at 20 µM; 0.36% of 360,000 active; AID 588489; in the data active = inhibition above about 35%, passing the limit was not always enough;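 note: plate controls were DMSO wells with GST-MLLE for no effect and wells lacking GST-MLLE protein for full effect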
# SUMO HTRF inh = SUMOylation inhibition | P63279 | HTRF SUMOylation assay, SAE1/SAE2 + UBC9, in vitro | inhibition, % at 35 µM | 0.36% of 290,000 active | AID 2006; in the data active = inhibition above about 50%, passing the limit was not always enough
# Target sequence (P63279 whole entry, looked up): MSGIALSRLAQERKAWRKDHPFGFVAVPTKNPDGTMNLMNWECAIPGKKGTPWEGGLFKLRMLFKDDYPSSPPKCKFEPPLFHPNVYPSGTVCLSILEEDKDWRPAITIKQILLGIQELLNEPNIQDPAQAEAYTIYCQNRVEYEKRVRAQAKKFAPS
# The depositor's hits bear a star; nt = no result shown; + = active, no number. Unless noted, the rule behind the calls is not given here.
SMILES,PABP FP inh,ALR H2O2 inh,eIF4H inh,Efflux pump inh,PABP1 MLLE inh,SUMO HTRF inh
O=[N+]([O-])c1ccc(O)c(C=Nc2cccc3ccccc23)c1,20,-17,13,0,-6,48
Cn1c(NC(=O)COc2ccccc2)cc(=O)n(C)c1=O,5,99*,-4,0,28,16
CC1=CC2(O)OCCN(CCO)C2=CC1=O (stereo not given),-4,14,82*,0,17,52
O=C(CSc1nnc(CNC(=O)c2cccs2)o1)Nc1cccc(Cl)c1,-1,98*,-4,0,13,-10
CCCCOP(=O)(OCCCC)C(Nc1ccccc1)c1ccc2c(c1)OCO2 (stereo not given),80*,17,+,0,4,-18
Cc1ccc(/C=N/Nc2cccc3cccnc23)c(O)c1,-10,-1,-1,0,-6,-34
COc1cccc(-c2sc3ccc(OC)cc3c2-c2ccc(O)cc2)c1,nt,-4,nt,0,-2,nt
COc1ccc(C(C(=O)NC(C)(C)C)N(Cc2cccnc2)C(=O)CCC(=O)Nc2cc(C)on2)cc1 (stereo not given),6,nt,2,0,-1,-23
CS(=O)(=O)c1ccc(Cl)c(NC(=O)c2ccc(-n3cncn3)c([N+](=O)[O-])c2)c1,nt,nt,nt,nt,-53,nt
COc1cc(C)c(CNc2ccc(OC)c(OC)c2)cc1C,81*,82*,63*,0,nt,38
CCc1c(O)nc(SCC(=O)NCc2ccco2)[nH]c1=O,20,98*,2,0,27,13
Cc1ccc(OCC(=O)Sc2ccc(C)cc2)cc1,-7,100*,-1,0,25,17
Cc1cc(C)n2nc(C(=O)OCC(=O)c3ccccc3Cl)nc2n1,nt,-12,nt,0,2,nt
O=C(C[C@H]1C[C@@H]2c3cc(NS(=O)(=O)c4ccccc4)ccc3O[C@@H]2[C@H](CO)O1)N1CCOCC1,nt,nt,nt,nt,-1,nt
CC(=O)N1CCN(c2ccc(Nc3ncnc4c3oc3ccccc34)cc2)CC1,28,99*,-2,0,-15,44
Cc1ccccc1-c1nc(CS(=O)CC(=O)NC2CC2)c(C)o1 (stereo not given),12,99*,-3,1,6,8
CCOC(=O)c1nnc(-c2cccs2)nc1Oc1ccccc1C(=O)OC,8,41,5,0,2,8
COC(=O)c1ccc(NC(=O)CSCC(=O)OCC(=O)c2ccc(Br)cc2)cc1,10,99*,-1,0,35,22
O=C(O)/C=C/c1cn(-c2ccccc2)nc1-c1ccccc1,-1,1,1,0,9,5
Cc1cc2oc(=O)c(CC(=O)NCCCO)c(C)c2c2occ(C(C)(C)C)c12,2,-4,7,0,-12,17
Cc1cccc(NC(=S)NC(=O)/C=C/c2ccco2)n1,60*,nt,56*,0,11,8
Cc1ccccc1C(=O)NC1CCN(CC(=O)NC2CCCCC2)CC1,6,-3,-7,0,3,13
COc1ccc(NCc2ccc(OC)c(OC)c2)cc1,-2,12,-4,7.5*,nt,28
Cc1[nH]c2ccccc2c1SCCNC(=O)c1ccc(Br)o1,8,78*,-6,0,8,-15
Cc1ccc(-c2nc(NCCCO)c3ccccc3n2)cc1,-8,98*,-10,0,-1,15
SMILES,PABP FP inh,ALR H2O2 inh,eIF4H inh,Efflux pump inh,PABP1 MLLE inh,SUMO HTRF inh
O=C(CSc1nc2c(sc3ccccc32)c(=O)n1CCCN1CCCC1)NCc1ccco1,-12,98*,22,1,9,2
COc1ccc(NC(=O)CSCC(=O)NCc2ccco2)cc1,nt,55,nt,0,5,nt
O=C(N/N=C/c1ccncc1)c1cccc(N/N=C/c2ccncc2)c1,12,96*,-8,0,-5,-8
CC(C)(C)C(=O)N1CCc2cc(-c3csc(N)n3)ccc21,1,99*,-8,0,9,2
Cc1ccc2nc(Cl)c(C3CC(c4ccco4)=NN3C(=O)CCCC(=O)O)cc2c1 (stereo not given),-6,nt,17,0,-2,7
COc1ccccc1NC(=O)CSc1sc2c(O)cc(=O)[nH]c2c1C#N,24,95*,42,0,-24,16
